Experimental data published in the supplement of paper PMC7411054.

Experiments:
Conditions in all cases: treatment time: 24 h
HepG2-ACTB-RAB5A = assay: lowest phenotypically active concentration; higher = less potent
Outline: (§1)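 Live-cell features were measured per well and normalised to solvent control wells after fifteen gene-edited A549, HepG2 and WPMY1 reporter lines had been treated for 24 h at 0.3, 1, 3 or 9 µM in four wells each. A condition was deviating when ≥3 of 4 wells sat beyond the 95th percentile of control Euclidean distances. It was reproducible when the median replicate Pearson correlation exceeded the 95th percentile of non-replicates. Phenotypic activity demanded both.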

HepG2-CANX-COX4 = assay: as above
Outline: as §1

HepG2-GM130-SQSTM1 = assay: as above
Outline: as §1

HepG2-TUBA1B-RELA = assay: as above
Outline: as §1

WPMY1-ACTB-RAB5A [1] = assay: as above
Outline: as §1

WPMY1-CANX-COX4 = assay: as above
Outline: as §1

WPMY1-GM130-SQSTM1 = assay: as above
Outline: as §1

WPMY1-TP53BP1-CLTA = assay: as above
Outline: as §1

WPMY1-TUBA1B-RELA = assay: as above
Outline: as §1

WPMY1-ACTB-RAB5A [2] = assay: phenotypically active (imaging signature differs from DMSO and reproducible) at any of 0.3-9 uM (binary (1 = active, 0 = inactive)); higher = active
Outline: as §1

Row | SMILES | lowest phenotypically active concentration (HepG2-ACTB-RAB5A) [µM] | lowest phenotypically active concentration (HepG2-CANX-COX4) [µM] | lowest phenotypically active concentration (HepG2-GM130-SQSTM1) [µM] | lowest phenotypically active concentration (HepG2-TUBA1B-RELA) [µM] | lowest phenotypically active concentration (WPMY1-ACTB-RAB5A [1]) [µM] | lowest phenotypically active concentration (WPMY1-CANX-COX4) [µM] | lowest phenotypically active concentration (WPMY1-GM130-SQSTM1) [µM] | lowest phenotypically active concentration (WPMY1-TP53BP1-CLTA) [µM] | lowest phenotypically active concentration (WPMY1-TUBA1B-RELA) [µM] | phenotypically active (WPMY1-ACTB-RAB5A [2])
1 | C[C@H]1[C@H]2CC[C@H]3[C@@H]4CC=C5C[C@@H](N(C)C)CC[C@]5(C)[C@H]4CC[C@]23CN1C [Conessine] | 9 | 9 | 3 | 3 | 9 | 3 | 1 | 3 | 9 | 1 (active)
2 | CC1(C)CC(=O)C2=C(C1)NC(=S)NC2c1cccc(O)c1 (stereo not drawn) [Dimethylenastron] | 1 | 1 | 1 | 1 | 1 | 3 | 1 | 1 | 1 | 1 (active)
3 | CCN(CCO)CCCOc1ccc2c(Nc3cc(CC(=O)Nc4cccc(F)c4)n[nH]3)ncnc2c1 [barasertib-HQPA] | ≤ 0.3 | ≤ 0.3 | ≤ 0.3 | ≤ 0.3 | ≤ 0.3 | ≤ 0.3 | ≤ 0.3 | ≤ 0.3 | ≤ 0.3 | 1 (active)
4 | Nc1nc(Cl)nc2c1ncn2[C@H]1C[C@H](O)[C@@H](CO)O1 [cladribine] | ≤ 0.3 | ≤ 0.3 | ≤ 0.3 | ≤ 0.3 | 1 | 9 | 3 | 1 | 1 | 1 (active)
5 | Cn1cc(-c2[nH]c3cc(NC(=O)[C@H](N)C4CCCCC4)cc4c3c2C=NNC4=O)cn1 | 1 | 3 | 1 | 1 | ≤ 0.3 | ≤ 0.3 | ≤ 0.3 | ≤ 0.3 | ≤ 0.3 | 1 (active)
6 | N#Cc1c(C2CCNCC2)cc(-c2c(O)cccc2OCC2CC2)nc1N | 9 | 9 | 9 | 9 | 3 | 3 | 9 | 9 | 9 | 1 (active)
7 | COC(=O)Nc1nc2ccc(C(=O)c3cccs3)cc2[nH]1 [Nocodazole] | ≤ 0.3 | ≤ 0.3 | ≤ 0.3 | ≤ 0.3 | ≤ 0.3 | ≤ 0.3 | ≤ 0.3 | ≤ 0.3 | ≤ 0.3 | 1 (active)
8 | CO[C@H]1C[C@@H]2CC[C@@H](C)[C@@](O)(O2)C(=O)C(=O)N2CCCC[C@H]2C(=O)O[C@H]([C@H](C)C[C@@H]2CC[C@@H](OC(=O)C(C)(CO)CO)[C@H](OC)C2)CC(=O)[C@H](C)C=C(C)[C@@H](O)[C@@H](OC)C(=O)[C@H](C)C[C@H](C)C=CC=CC=C1C [Temsirolimus] | ≤ 0.3 | 1 | ≤ 0.3 | 1 | ≤ 0.3 | ≤ 0.3 | ≤ 0.3 | ≤ 0.3 | 3 | 1 (active)
9 | CCNC(=O)c1noc(-c2cc(C(C)C)c(O)cc2O)c1-c1ccc(CN2CCOCC2)cc1 | ≤ 0.3 | ≤ 0.3 | ≤ 0.3 | ≤ 0.3 | ≤ 0.3 | ≤ 0.3 | ≤ 0.3 | ≤ 0.3 | ≤ 0.3 | 1 (active)
10 | COc1c(C)cnc(Cn2cnc3c(Cl)nc(N)nc32)c1C | ≤ 0.3 | ≤ 0.3 | ≤ 0.3 | ≤ 0.3 | ≤ 0.3 | ≤ 0.3 | ≤ 0.3 | ≤ 0.3 | ≤ 0.3 | 1 (active)
11 | C=CC(=O)Nc1cccc(Nc2nc(Nc3ccc(Oc4ccnc(C(=O)NC)c4)cc3)ncc2F)c1 | 9 | – | 9 | 9 | 3 | 9 | 9 | – | – | 1 (active)
12 | CCN(CC)CCNc1ccc(CO)c2sc3ccccc3c(=O)c12 [hycanthone] | 9 | – | 9 | 9 | 9 | 9 | 3 | 9 | 9 | 1 (active)
13 | CC(C)CNc1nc(-c2cccc3ncccc23)cn2c(-c3ccc(C(=O)NC4CC4)cc3)cnc12 | 1 | 1 | 1 | 1 | 1 | – | 1 | 1 | – | 1 (active)
14 | Cc1ccc(Nc2nccc(N(C)c3ccc4c(C)n(C)nc4c3)n2)cc1S(N)(=O)=O [pazopanib] | – | 3 | 3 | – | 9 | 3 | – | – | 3 | 1 (active)
15 | CC[C@H](CO)Nc1nc(NCc2ccccc2)c2ncn(C(C)C)c2n1 [Roscovitine] | 9 | 3 | 9 | 3 | 9 | 9 | – | 9 | 9 | 1 (active)
16 | O=C(Nc1cccnc1)N1CCC(Cc2cccc(Oc3ccc(C(F)(F)F)cn3)c2)CC1 | 9 | – | – | 9 | – | – | 9 | – | – | 0 (inactive)
17 | CNc1nc(-c2ccc3c(N)n[nH]c3c2)cc(N2C[C@@H](C(=O)NC3CCCCC3)CC[C@H]2C)n1 | – | 3 | 3 | 9 | 1 | 1 | ≤ 0.3 | ≤ 0.3 | 1 | 1 (active)
18 | CN(C)C(=O)C(CCN1CCC(O)(c2ccc(Cl)cc2)CC1)(c1ccccc1)c1ccccc1 [loperamide] | 3 | – | 9 | 3 | 9 | 9 | 9 | 9 | 9 | 1 (active)
19 | CN1CCCC(n2nc(Cc3ccc(Cl)cc3)c3ccccc3c2=O)CC1 (stereo not drawn) [azelastine] | 9 | – | 9 | 9 | 9 | 9 | 9 | 9 | 9 | 1 (active)
20 | C[C@@H](N)[C@H]1CC[C@H](C(=O)Nc2ccncc2)CC1 | 3 | 1 | 1 | 3 | 1 | 1 | 1 | 9 | 1 | 1 (active)
21 | Cc1ccc(C(=O)N(CCCN)[C@@H](c2oc3cc(Cl)ccc3c(=O)c2Cc2ccccc2)C(C)C)cc1 | ≤ 0.3 | ≤ 0.3 | ≤ 0.3 | ≤ 0.3 | ≤ 0.3 | 3 | ≤ 0.3 | ≤ 0.3 | ≤ 0.3 | 1 (active)
22 | O=C1c2ccccc2-c2nc3nonc3nc21 | 3 | ≤ 0.3 | 3 | 3 | 3 | 9 | – | – | 3 | 1 (active)
23 | CCCCCCCCCCNCCSSCc1ccc(Cl)cc1 | 3 | 1 | 9 | 3 | – | 3 | 9 | 9 | – | 0 (inactive)
24 | CC[C@]12CCCN3CCc4c(n(c5ccccc45)C(=O)C1)[C@@H]32 [Eburnamonine (-)] | 9 | – | – | 9 | 9 | 9 | – | 3 | 9 | 1 (active)
